Reference: PubChem BioAssay (EPA / NIEHS)
Results filed as inconclusive are left out. More than one record can exist for a structure, and the calls need not agree. Activity calls are given as the source filed them. How the source made its calls: active means hit-call score of the fitted dose curve at least 0.9, where 1 is the maximum; inconclusive means response in the unintended direction; inactive means score below 0.9.

assay: ATG_XTT_Cytotoxicity: Cytotoxicity Assessment in the Attagene TRANS-FACTORIAL HepG2 Assay (AID 2283584);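 on AC50: cells exposed to compound for 24 h before reading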
Method: ATG_XTT_Cytotoxicity is a cell-based, single-readout assay that uses HepG2, a human liver cell line, with measurements taken at 24 hours after chemical dosing in a 24-well plate.ATG_XTT_Cytotoxicity is one of one assay component(s) measured or calculated from the ATG_XTT_Cytotoxicity assay. It is designed to make measurements of cell number, a form of viability reporter, as detected with […] signals by XTT cytotoxicity assay technology.Data from the assay component ATG_XTT_Cytotoxicity was analyzed into 1 assay endpoint. This assay endpoint, ATG_XTT_Cytotoxicity, was analyzed in the positive analysis fitting direction relative to DMSO as the negative control and baseline of activity. Using a type of viability reporter, loss-of-signal activity can be used to understand changes in the viability. Furthermore, this assay endpoint can be referred to as a primary readout, because the performed assay has only produced 1 assay endpoint. To generalize the intended target to other relatable targets, this assay endpoint is annotated to the cell cycle intended target family, where the subfamily is cytotoxicity.
Human liver HepG2 cells are transiently transfected with multiple reporter transcription units (MRTUs) in 6-well plates using FuGene 6 reagent (Roche; 3 ml FuGene/1 mg DNA). The MRTU constructs are regulated by a cis-regulating element (promoter). […] A major difference between the CIS and TRANS system is that in CIS activities of endogenous TFs are measured, whereas the TRANS assay evaluates changes in activities of exogenous, chimeric NR-Gal4 proteins. […] At the end of 24 hour incubation, total RNA was isolated using TriZol reagent (Invitrogen). The isolated RNA is then reverse-transcribed using oligo(dT) primer and Mo-MLV reverse transcriptase (Invitrogen) with DNAse I (Ambion) treatment for 30 min. The one-tenth of the produced cDNA was amplified by PCR using Taq DNA polymerase (Invitrogen) and two reporter sequence-specific primers. The PCR products were fluorescently labeled by primer extension with 6-arboxyfluorescein (6-FAM) 5'-labeled reporter sequence-specific primer (2 min at 95 C, 20 s at 68 C and 10 min at 72 C) and these products were digested with 5U of HpaI (New England Biolabs) for 2h at 37 C. The fragments were purified using Qiaquick PCR columns (Qiagen), analyzed on an ABI 3130xL genetic analyzer (Applied Biosystems) with peak positions identified by using a set of X-rhodamine (ROX)-labeled MapMarker1000 molecular weight standards (BioVentures). The raw capillary electrophoresis data was processed using Attagraph software (Attagene).

Row | Compound | outcome | AC50
1 | CC(C)c1cccc(C(C)C)c1N | inactive | –
2 | CC(C)(CO)COC(=O)C(C)(C)CO | inactive | –
3 | O=C(O[C@@H]1Cc2c(O)cc(O)cc2O[C@@H]1c1cc(O)c(O)c(O)c1)c1cc(O)c(O)c(O)c1 | inactive | –
4 | CCCCOCCOCCOC(C)=O | inactive | –
5 | CCOC(=O)C1=NN(c2ccc(Cl)cc2Cl)C(C)(C(=O)OCC)C1 (stereo not given) | inactive | –
6 | CCCC/C=C/C=C\C=O | inactive | –
7 | Nc1ccc(C(=O)OCCCOC(=O)c2ccc(N)cc2)cc1 | inactive | –
8 | CCCCNS(=O)(=O)c1ccccc1 | inactive | –
9 | CCCCC(=O)O | inactive | –
10 | CC1(C)CCC[C@]2(C)[C@H]3CC(=O)O[C@]3(C)CC[C@@H]12 | inactive | –
11 | c1ccc2c(c1)[nH]c1ccccc12 | inactive | –
12 | C=CC(=O)NC(C)(C)C | inactive | –
13 | CC=C(C)C=CC=C(C)C | inactive | –
14 | CC(c1cc(C(C)(C)C)cc(C(C)(C)C)c1O)c1cc(C(C)(C)C)cc(C(C)(C)C)c1O | inactive | –
15 | O=C(O)CC(C(=O)O)S(=O)(=O)O (stereo not given) | inactive | –
16 | O=C(O)c1cc(O)c2ccccc2c1O | inactive | –
17 | C=C1C[C@H]2[C@@H]3C=C(C)C4=CC(=O)CC[C@]4(C)[C@H]3CC[C@]2(C)[C@@]1(OC(C)=O)C(C)=O | inactive | –
18 | c1ccc2cnccc2c1 | inactive | –
19 | CCCCCCCCCCCCc1ccc(O)cc1 | inactive | 50.4 µM (active)
20 | CCc1cccc(CC)c1 | inactive | –

Row | Compound | outcome | AC50
21 | CCOC(=O)OC(=O)OCC | inactive | –
22 | Nc1ccnc(=O)[nH]1 | inactive | –
23 | CCCCCC1=CCCC1=O | inactive | –
24 | CCCCCCCCCCCC(=O)N(C)CC(=O)O | inactive | –
25 | [Cl][Eu]([Cl])[Cl] | inactive | –
26 | CC(C)(C)N | inactive | –
27 | C=C(C)C(=O)OCC(O)COc1ccc(C(C)(C)c2ccc(OCC(O)COC(=O)C(=C)C)cc2)cc1 (stereo not given) | inactive | –
28 | CC1=C(O)C(=O)C(C)O1 (stereo not given) | inactive | –
29 | Nc1ccc(C(=O)O)cc1 | inactive | –
30 | CCOC(=O)c1ccc(C)cc1 | inactive | –
31 | c1ccc2sc(SSN3CCOCC3)nc2c1 | inactive | –
32 | Cc1ccc(S(=O)(=O)N=C=O)cc1 | inactive | –
33 | CC(C)CCOCc1ccccc1 | inactive | –
34 | CCCCOC(=O)C(C)CC (stereo not given) | inactive | –
35 | CCCCOCCOC(=O)COc1ccc(Cl)cc1Cl | inactive | –
36 | N#Cc1ccc(C(c2ccc(C#N)cc2)n2cncn2)cc1 | inactive | –
37 | CC1CC(=O)CC(C)(C)C1 (stereo not given) | inactive | –
38 | Cc1c(C(=O)c2c[nH]n(C)c2=O)ccc(S(C)(=O)=O)c1C1=NOCC1 | inactive | –
39 | CCCCCCCC(=O)OCC | inactive | –
